The supplement of paper PMC8728848
The full list was thinned out, with the strongest signals kept by preference.

Key:
Assay in all cases: glycan array binding signal (z-score within array); higher = stronger binding
Settings in all cases: glycan notation: IUPAC condensed, linker removed
[1] = biological target: Fuc(a1-2)Gal(b1-3)GlcNAc(b1-2)Man(a1-3)[Fuc(a1-2)Gal(b1-3)GlcNAc(b1-2)Man(a1-6)]Man(b1-4)GlcNAc(b1-4)GlcNAc
How it was run: (§1)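 Negative Z-scores can be read as non-binding. The Z-score is calculated within each array and then averaged across arrays of one protein sequence at different concentrations or buffers and across linkers. Arrays, 3228 in all, were curated from the Consortium for Functional Glycomics database and kept only where the protein sequence was available.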

[2] = biological target: Fuc(a1-2)Gal(b1-3)GlcNAc(b1-2)Man(a1-3)[Fuc(a1-2)Gal(b1-3)GlcNAc(b1-2)Man(a1-6)]Man(b1-4)GlcNAc(b1-4)[Fuc(a1-6)]GlcNAc
How it was run: as §1

[3] = biological target: Fuc(a1-2)Gal(b1-4)Fuc(a1-3)]GlcNAc(b1-2)Man(a1-3)[Fuc(a1-2)Gal(b1-4)[Fuc(a1-3)]GlcNAc(b1-2)Man(a1-6)]Man(b1-4)GlcNAc(b1-4)GlcNAc
How it was run: as §1

Fuc(a1-2)Gal(b1-4)Glc = biological target: Fuc(a1-2)Gal(b1-4)Glc
How it was run: as §1

[4] = biological target: Fuc(a1-2)Gal(b1-4)GlcNAc(b1-2)Man(a1-3)[Fuc(a1-2)Gal(b1-4)GlcNAc(b1-2)Man(a1-6)]Man(b1-4)GlcNAc(b1-4)[Fuc(a1-6)]GlcNAc
How it was run: as §1

[5] = biological target: Fuc(a1-2)[Gal(a1-3)]Gal(b1-3)GlcNAc(b1-3)GalNAc
How it was run: as §1

[6] = biological target: Fuc(a1-2)[Gal(a1-3)]Gal(b1-4)GlcNAc(b1-2)Man(a1-3)[Fuc(a1-2)[Gal(a1-3)]Gal(b1-4)GlcNAc(b1-2)Man(a1-6)]Man(b1-4)GlcNAc(b1-4)[Fuc(a1-6)]GlcNAc
How it was run: as §1

[7] = biological target: Fuc(a1-2)[Gal(a1-3)]Gal(b1-4)GlcNAc(b1-3)[Fuc(a1-2)[Gal(a1-3)]Gal(b1-4)GlcNAc(b1-6)]GalNAc
How it was run: as §1

[8] = biological target: Fuc(a1-2)[GalNAc(a1-3)]Gal(b1-4)GlcNAc(b1-3)Gal(b1-4)GlcNAc
How it was run: as §1

[9] = biological target: Fuc(a1-2)[GalNAc(a1-3)]Gal(b1-4)GlcNAc(b1-3)[Fuc(a1-2)[GalNAc(a1-3)]Gal(b1-4)GlcNAc(b1-6)]GalNAc
How it was run: as §1

[10] = biological target: Fuc(a1-2)[GalNAc(a1-3)]Gal(b1-4)GlcNAc(b1-6)GalNAc
How it was run: as §1

[11] = biological target: Fuc(a1-2)[GalNAc(a1-3)]Gal(b1-4)[Fuc(a1-3)]GlcNAc
How it was run: as §1

[12] = biological target: Fuc(a1-3)[Gal(b1-4)]GlcNAc
How it was run: as §1

[13] = biological target: Fuc(a1-3)[Gal3S(b1-4)]GlcNAc6S
How it was run: as §1

Gal(a1-3)Gal(b1-3)GlcNAc = biological target: Gal(a1-3)Gal(b1-3)GlcNAc
How it was run: as §1

[14] = biological target: Gal(a1-3)Gal(b1-3)GlcNAc(b1-2)Man(a1-3)[Gal(a1-3)Gal(b1-3)GlcNAc(b1-2)Man(a1-6)]Man(b1-4)GlcNAc(b1-4)GlcNAc
How it was run: as §1

[15] = biological target: Gal(a1-3)Gal(b1-4)GlcNAc(b1-3)GalNAc
How it was run: as §1

Gal(a1-3)GalNAc = biological target: Gal(a1-3)GalNAc
How it was run: as §1

[16] = biological target: Gal(a1-4)Gal(b1-3)GlcNAc(b1-2)Man(a1-3)[Gal(a1-4)Gal(b1-3)GlcNAc(b1-2)Man(a1-6)]Man(b1-4)GlcNAc(b1-4)GlcNAc
How it was run: as §1

[17] = biological target: Gal(b1-3)GlcNAc(b1-2)Man(a1-3)[GlcNAc(b1-4)][Gal(b1-3)GlcNAc(b1-2)Man(a1-6)]Man(b1-4)GlcNAc(b1-4)GlcNAc
How it was run: as §1

[18] = biological target: Gal(b1-3)GlcNAc(b1-3)Gal(b1-4)GlcNAc(b1-2)Man(a1-3)[Gal(b1-3)GlcNAc(b1-3)Gal(b1-4)GlcNAc(b1-2)Man(a1-6)]Man(b1-4)GlcNAc(b1-4)GlcNAc
How it was run: as §1

[19] = biological target: Gal(b1-4)GlcNAc(b1-2)Man(a1-3)[GlcNAc(b1-4)][Gal(b1-4)GlcNAc(b1-2)Man(a1-6)]Man(b1-4)GlcNAc(b1-4)GlcNAc
How it was run: as §1

[20] = biological target: Gal(b1-4)GlcNAc(b1-2)[Gal(b1-4)GlcNAc(b1-6)]Man(a1-6)[Gal(b1-4)GlcNAc(b1-2)Man(a1-3)]Man(b1-4)GlcNAc(b1-4)GlcNAc
How it was run: as §1

[21] = biological target: Gal(b1-4)GlcNAc(b1-3)Gal(b1-4)GlcNAc
How it was run: as §1

Gal6S(b1-4)GlcNAc = biological target: Gal6S(b1-4)GlcNAc
How it was run: as §1

GlcNAc(b1-3)Gal = biological target: GlcNAc(b1-3)Gal
How it was run: as §1

GlcNAc(b1-4)GlcNAc = biological target: GlcNAc(b1-4)GlcNAc
How it was run: as §1

[22] = biological target: GlcNAc6S(b1-3)Gal(b1-4)GlcNAc
How it was run: as §1

[23] = biological target: Neu5Ac(a2-3)Gal(b1-3)GalNAc
How it was run: as §1

[24] = biological target: Neu5Ac(a2-3)Gal(b1-3)GalNAc(b1-3)Gal(a1-4)Gal(b1-4)Glc
How it was run: as §1

[25] = biological target: Neu5Ac(a2-3)Gal(b1-3)GlcNAc(b1-2)Man(a1-3)[GlcNAc(b1-4)][Neu5Ac(a2-3)Gal(b1-3)GlcNAc(b1-2)Man(a1-6)]Man(b1-4)GlcNAc(b1-4)GlcNAc
How it was run: as §1

[26] = biological target: Neu5Ac(a2-3)Gal(b1-3)[Fuc(a1-4)]GlcNAc
How it was run: as §1

Neu5Ac(a2-3)Gal(b1-4)Glc = biological target: Neu5Ac(a2-3)Gal(b1-4)Glc
How it was run: as §1

[27] = biological target: Neu5Ac(a2-3)Gal6S(b1-4)GlcNAc
How it was run: as §1

[28] = biological target: Neu5Ac(a2-3)Gal6S(b1-4)[Fuc(a1-3)]GlcNAc
How it was run: as §1

[29] = biological target: Neu5Ac(a2-3)[Neu5Ac(a2-6)]GalNAc
How it was run: as §1

[30] = biological target: Neu5Ac(a2-6)Gal(b1-4)GlcNAc(b1-2)Man(a1-3)[GlcNAc(b1-4)][Neu5Ac(a2-6)Gal(b1-4)GlcNAc(b1-2)Man(a1-6)]Man(b1-4)GlcNAc(b1-4)GlcNAc
How it was run: as §1

[31] = biological target: Neu5Ac(a2-6)Gal(b1-4)GlcNAc(b1-2)Man(a1-6)[Gal(b1-4)GlcNAc(b1-2)Man(a1-3)]Man(b1-4)GlcNAc(b1-4)GlcNAc
How it was run: as §1

[32] = biological target: Neu5Ac(b2-6)Gal(b1-4)GlcNAc
How it was run: as §1

B1: LgFlo1 (Saccharomyces pastorianus), B3IUA8 (protein)
chain: SGSTQACLPVGSRKNGMNVNFYKYSLQDSTTYSDPQYMAYKYSDTKKLGSVSGQTHLSIYYGPNTAFWNTASWSSDLFGFYTTPTNVTVEMTGYFLPPQTGSYTFKFATVDDSAILSVGGSIAFECCAQEQPPITSTDFTINGIKPWDAATPTDIKGSTYMYAGYYYPIKIVYSNAKALARLPVSVVLPDGTEVNDDFEGYVYSFDDDLSQSNCTIPDPSKHTTS
glycan array binding signal (z-score) [1]: 2.1
glycan array binding signal (z-score) [2]: 3.52
glycan array binding signal (z-score) [3]: 4.98
glycan array binding signal (z-score) (Fuc(a1-2)Gal(b1-4)Glc): -0.137
glycan array binding signal (z-score) [4]: 0.313
glycan array binding signal (z-score) [5]: 11.9
glycan array binding signal (z-score) [6]: 11.9
glycan array binding signal (z-score) [7]: 2.44
glycan array binding signal (z-score) [8]: -0.328
glycan array binding signal (z-score) [9]: 1.81
glycan array binding signal (z-score) [10]: -0.114
glycan array binding signal (z-score) [11]: 0.711
glycan array binding signal (z-score) [12]: 0.072
glycan array binding signal (z-score) [13]: 0.042
glycan array binding signal (z-score) (Gal(a1-3)Gal(b1-3)GlcNAc): 2.47
glycan array binding signal (z-score) [14]: 0.576
glycan array binding signal (z-score) [15]: -0.146
glycan array binding signal (z-score) (Gal(a1-3)GalNAc): -0.152
glycan array binding signal (z-score) [16]: 1.89
glycan array binding signal (z-score) [17]: 0.784
glycan array binding signal (z-score) [18]: -0.078
glycan array binding signal (z-score) [19]: -0.121
glycan array binding signal (z-score) [20]: 0.549
glycan array binding signal (z-score) [21]: -0.291
glycan array binding signal (z-score) (Gal6S(b1-4)GlcNAc): -0.114
glycan array binding signal (z-score) (GlcNAc(b1-3)Gal): -0.087
glycan array binding signal (z-score) (GlcNAc(b1-4)GlcNAc): -0.042
glycan array binding signal (z-score) [22]: -0.317
glycan array binding signal (z-score) [23]: 5.83
glycan array binding signal (z-score) [24]: -0.329
glycan array binding signal (z-score) [25]: -0.135
glycan array binding signal (z-score) [26]: -0.245
glycan array binding signal (z-score) (Neu5Ac(a2-3)Gal(b1-4)Glc): 1.97
glycan array binding signal (z-score) [27]: -0.229
glycan array binding signal (z-score) [28]: -0.151
glycan array binding signal (z-score) [29]: -0.356
glycan array binding signal (z-score) [30]: -0.203
glycan array binding signal (z-score) [31]: -0.38
glycan array binding signal (z-score) [32]: -0.214
